According to PubChem BioAssay (EPA / NIEHS):
Results filed as inconclusive are left out. The source made the active and inactive calls. How the source made its calls: active means hit-call score of the fitted dose curve at least 0.9, where 1 is the maximum; inconclusive means response in the unintended direction; inactive means score below 0.9.

molecular target: human Thyroid Receptor alpha (THRa1), THRA (gene 7067) (UniProt P10827); assay: ATG_THRa1_TRANS: Attagene TRANS-FACTORIAL HepG2 Assay for human Thyroid Receptor alpha (THRa1) (AID 2283014)
Sequence (P10827 whole entry, looked up): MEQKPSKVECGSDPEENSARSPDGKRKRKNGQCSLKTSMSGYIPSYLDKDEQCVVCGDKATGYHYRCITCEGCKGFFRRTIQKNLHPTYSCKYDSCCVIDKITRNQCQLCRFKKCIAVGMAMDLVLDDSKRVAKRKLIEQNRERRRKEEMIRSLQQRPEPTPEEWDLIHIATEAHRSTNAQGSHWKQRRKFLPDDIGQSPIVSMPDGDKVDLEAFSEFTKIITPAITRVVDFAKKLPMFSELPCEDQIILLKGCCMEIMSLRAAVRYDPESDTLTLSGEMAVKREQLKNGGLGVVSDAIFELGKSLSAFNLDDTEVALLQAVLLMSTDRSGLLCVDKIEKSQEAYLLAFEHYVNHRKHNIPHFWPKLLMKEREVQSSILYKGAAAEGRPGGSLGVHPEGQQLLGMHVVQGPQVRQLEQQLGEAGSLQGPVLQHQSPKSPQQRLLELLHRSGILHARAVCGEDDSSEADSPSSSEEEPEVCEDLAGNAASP
Description: ATG_TRANS is a cell-based, multiplexed-readout assay that uses HepG2, a human liver cell line, with measurements taken at 24 hours after chemical dosing in a 24-well plate.ATG_THRa1_TRANS is one of 30 assay component(s) measured or calculated from the ATG_TRANS assay. It is designed to make measurements of mRNA induction, a form of inducible reporter, as detected with fluorescence intensity signals by Reverse transcription polymerase chain reaction (RT-PCR) and Capillary electrophoresis technology.Data from the assay component ATG_THRa1_TRANS was analyzed into 1 assay endpoint. This assay endpoint, ATG_THRa1_TRANS, was analyzed in the positive analysis fitting direction relative to DMSO as the negative control and baseline of activity. Using a type of inducible reporter, measures of mRNA for gain-of-signal activity can be used to understand the reporter gene at the transcription factor-level as they relate to the gene THRA. Furthermore, this assay endpoint can be referred to as a primary readout, because this assay has produced multiple assay endpoints where this one serves a reporter gene function. To generalize the intended target to other relatable targets, this assay endpoint is annotated to the nuclear receptor intended target family, where the subfamily is non-steroidal.
Human liver HepG2 cells are transiently transfected with multiple reporter transcription units (MRTUs) in 6-well plates using FuGene 6 reagent (Roche; 3 ml FuGene/1 mg DNA). The MRTU constructs are regulated by a cis-regulating element (promoter). […] A major difference between the CIS and TRANS system is that in CIS activities of endogenous TFs are measured, whereas the TRANS assay evaluates changes in activities of exogenous, chimeric NR-Gal4 proteins. […] At the end of 24 hour incubation, total RNA was isolated using TriZol reagent (Invitrogen). The isolated RNA is then reverse-transcribed using oligo(dT) primer and Mo-MLV reverse transcriptase (Invitrogen) with DNAse I (Ambion) treatment for 30 min. The one-tenth of the produced cDNA was amplified by PCR using Taq DNA polymerase (Invitrogen) and two reporter sequence-specific primers. The PCR products were fluorescently labeled by primer extension with 6-arboxyfluorescein (6-FAM) 5'-labeled reporter sequence-specific primer (2 min at 95 C, 20 s at 68 C and 10 min at 72 C) and these products were digested with 5U of HpaI (New England Biolabs) for 2h at 37 C. The fragments were purified using Qiaquick PCR columns (Qiagen), analyzed on an ABI 3130xL genetic analyzer (Applied Biosystems) with peak positions identified by using a set of X-rhodamine (ROX)-labeled MapMarker1000 molecular weight standards (BioVentures). The raw capillary electrophoresis data was processed using Attagraph software (Attagene).

With `CCCCCCCCCCCCCCCCO` as the compound, how does the outcome read?
Its outcome is “inactive”.

With `O=C1OC(c2ccc(O)cc2)(c2ccc(O)cc2)c2ccccc21` as the compound, how does the outcome read?
The outcome was “inactive”.

`CC(N)=O` was tested. Which outcome did it give?
The outcome was “inactive”.

Which outcome does the source give for `c1ccc2occc2c1` here?
The outcome was “inactive”.

Which outcome does the source give for `O=[Si]=O` here?
Its outcome is “inactive”.

Which outcome does the source give for `NC=O` here?
The outcome was “inactive”.

With `COC(=O)[C@H]1[C@H]2C[C@@H]3c4[nH]c5cc(OC)ccc5c4CCN3C[C@H]2C[C@@H](OC(=O)c2cc(OC)c(OC)c(OC)c2)[C@@H]1OC` as the compound, how does the outcome read?
The outcome was “inactive”.

For `O=C(O)c1cccnc1`, which outcome is on record?
The outcome was “inactive”.

With `O=C1CCCCC1` as the compound, how does the AC50 read?
Its AC50 is 48.4 µM (active).

For `CC(=O)O[C@]1(C(C)=O)CC[C@H]2[C@@H]3C=C(Cl)C4=CC(=O)[C@@H]5C[C@@H]5[C@]4(C)[C@H]3CC[C@@]21C`, which outcome is on record?
The outcome was “inactive”.

Which outcome does the source give for `CC(C)COC(=O)CCCCC(=O)OCC(C)C` here?
Its outcome is “inactive”.

How did the outcome turn out when `O=C(Oc1ccccc1)c1cccc(C(=O)Oc2ccccc2)c1` was run?
Its outcome is “inactive”.

`CC(=O)O` was tested. Which outcome did it give?
Its outcome is “inactive”.

Which outcome does the source give for `O=C(NS(=O)(=O)/C=C/c1cccs1)c1ccc(F)cc1Br` here?
The outcome was “inactive”.

Which AC50 does the source give for `CCCCc1nc2cccnc2n1Cc1ccc(-c2ccccc2-c2nnn[nH]2)cc1` here?
Its AC50 is 21.4 µM (active).

With `CC(C)(O)c1ccc(CNC(=O)c2cccnc2Oc2ccc(F)cc2)cc1` as the compound, how does the outcome read?
The outcome was “inactive”.

With `O=C1c2c(O)cccc2Cc2cccc(O)c21` as the compound, how does the outcome read?
Its outcome is “inactive”.

Which outcome does the source give for `CC(=O)OCC(COC(C)=O)OC(C)=O` here?
Its outcome is “inactive”.

`C/C=C/C=C/C(=O)O` was tested. Which outcome did it give?
Its outcome is “inactive”.

With `CCN(CC)CCOc1ccc(C(=C(Cl)c2ccccc2)c2ccccc2)cc1` as the compound, how does the outcome read?
Its outcome is “inactive”.

`CN(C)C(=O)NC1(c2ccccc2)CCN(CCC[C@]2(c3ccc(Cl)c(Cl)c3)CCCN(C(=O)c3ccccc3)C2)CC1` was tested. Which outcome did it give?
Its outcome is “inactive”.

Which outcome does the source give for `CCCCOC(=O)CCCCC(=O)OCCCC` here?
Its outcome is “inactive”.

`CC1=C(C)S(=O)(=O)CCS1(=O)=O` was tested. Which outcome did it give?
The outcome was “inactive”.

For `Nc1nc(=S)c2[nH]cnc2[nH]1`, which outcome is on record?
The outcome was “inactive”.

For `CC(COCC(C)OC(=O)c1ccccc1)OC(=O)c1ccccc1` (stereo not given), which outcome is on record?
The outcome was “inactive”.

For `NC1CCCCC1`, which outcome is on record?
Its outcome is “inactive”.

Which outcome does the source give for `N[C@@H](Cc1c[nH]c2ccccc12)C(=O)O` here?
The outcome was “inactive”.

How did the outcome turn out when `CCCCCCC(CCCCCCCCCCC(=O)OCC(COC(C)=O)OC(C)=O)OC(C)=O` (stereo not given) was run?
Its outcome is “inactive”.

For `CCCCCCCC(=O)OC`, which outcome is on record?
The outcome was “inactive”.

`O=C1O[C@H]([C@H](O)CO)C(O)=C1O` was tested. Which outcome did it give?
The outcome was “inactive”.
